target: AMP-activated protein kinase, AMPK (Homo sapiens) (UniProt P54646+O43741+P54619+Q9UGJ0+Q9Y478+Q13131+Q9UGI9); experiment: AMP-dependent Kinase enzyme assay. An in vitro enzyme assay that detects ADP turnover that is directly proportional to AMPK activity. This uses naive AMPK that is activated during the assay with MK-8722; type: functional; parameters: scale not given: direction of the effect not stated beside the values; conditions: 30 µM

**Q.** For `COc1cccc(CC(=O)N2CCc3ncnc(NCCO)c3CC2)c1`, which Percent Effect is on record?
**A.** The Percent Effect was -1.01%.

**Q.** `Cn1cc(C(=O)NCc2ccc(OC3CCCCC3)nc2)ccc1=O` was tested. Which Percent Effect did it give?
**A.** The Percent Effect was -0.122%.

**Q.** Which Percent Effect does the source give for `O=C(NCCCNc1cccnc1)c1ccc2nccn2c1` here?
**A.** The Percent Effect was -8.67%.

**Q.** For `NC(=O)C1CCN(C(=O)NC(Cc2ccccc2)C(F)(F)F)CC1` (stereo unspecified), which Percent Effect is on record?
**A.** Its Percent Effect is 0.0823%.

**Q.** Which Percent Effect does the source give for `CN1CC2(CCN(CCCOCc3ccccc3)CC2)OC1=O` here?
**A.** Its Percent Effect is 2.54%.

**Q.** `CC(C)N(C)S(=O)(=O)c1ccc2c(c1)CCN(C(=O)c1cccnn1)C2` was tested. Which Percent Effect did it give?
**A.** Its Percent Effect is -25.3%.

**Q.** How did the Percent Effect turn out when `CC(C)Cc1cc(CNC(=O)c2cccc3c2OCC3)no1` was run?
**A.** The Percent Effect was 3.36%.

**Q.** With `CCCc1cc(N(CCOC)CC(F)F)n2ncnc2n1` as the molecule, how does the Percent Effect read?
**A.** The Percent Effect was 11.5%.

**Q.** For `CC(C)c1nc(CN(C)C(=O)[C@H](N)Cc2ccc(Cl)cc2)cs1`, which Percent Effect is on record?
**A.** Its Percent Effect is 2.32%.

**Q.** For `Clc1ccc2cccnc2c1CNC1CCc2ncnn2C1` (stereo unspecified), which Percent Effect is on record?
**A.** The Percent Effect was 3.85%.

**Q.** With `CC1CN(C)CCN1C(=O)c1cccn1Cc1cccnc1` (stereo unspecified) as the molecule, how does the Percent Effect read?
**A.** The Percent Effect was -3.9%.

**Q.** With `Cc1oc(-c2ccco2)nc1CN1CCc2cnc(C(C)C)nc2C1` as the molecule, how does the Percent Effect read?
**A.** The Percent Effect was -25.9%.

**Q.** How did the Percent Effect turn out when `O=C(NC1CCN(C2CC2)C1)c1cn(-c2ccc(F)cc2)nn1` (stereo unspecified) was run?
**A.** Its Percent Effect is -3.53%.

**Q.** With `CC(C)C(=O)Nc1cccc(CNC(=O)CSCc2ccccn2)c1` as the molecule, how does the Percent Effect read?
**A.** Its Percent Effect is 1.74%.

**Q.** `O=C(NCCc1cc(N2CCOCC2)nc(NC2CC2)n1)C1CC1` was tested. Which Percent Effect did it give?
**A.** Its Percent Effect is 23.1%.

**Q.** How did the Percent Effect turn out when `Cc1cc(C)c(C(=O)N2CCC3(CCCNC3)C2)cc1C` (stereo unspecified) was run?
**A.** The Percent Effect was 7.09%.

**Q.** `CCc1nnc(CS(=O)(=O)c2ccc(C)cc2)n1C` was tested. Which Percent Effect did it give?
**A.** Its Percent Effect is 6.29%.

**Q.** `O=C(CCCn1cccn1)N1CCCC(n2cncn2)C1` (stereo unspecified) was tested. Which Percent Effect did it give?
**A.** The Percent Effect was 5.88%.

**Q.** `Cc1nncn1CCN1C(=O)CC2(CCCC2)CC1=O` was tested. Which Percent Effect did it give?
**A.** Its Percent Effect is 9.66%.

**Q.** `Cc1nsc(C(=O)NCCc2ccc(Cl)cc2)n1` was tested. Which Percent Effect did it give?
**A.** Its Percent Effect is -0.0138%.

**Q.** Which Percent Effect does the source give for `CCCc1cc(C(=O)NC(COC)c2ccnn2C)no1` (stereo unspecified) here?
**A.** Its Percent Effect is -16.8%.

— ChEMBL document CHEMBL3988442, “University of Dundee, Small-Polar-MMV Screening Library” (2021)
